The values below come from PubChem BioAssay (NCATS).

The nature of test [1]: Primary qHTS for inhibitors of nuclear receptor binding SET domain protein 2 (NSD2) in an RCH-ACV wild type WT cells (2C) (AID 1645877). For activity change, negative = cell killing: % is set by controls: 0 for no effect and ±100 for the full control effect. Note: nearly all actives have a fitted effect of over 70% in size. Note: potency is the fitted concentration of half-maximal effect. Background: Quantitative high-throughput screening tests each substance at several concentrations.
Test [2] concerns the target Glutathione peroxidase 1 (Homo sapiens) (UniProt P07203). Briefly: Primary qHTS Assay for Inhibitors of Recombinant Selenoprotein Glutathione Peroxidase 1 (GPX1) (AID 1845191). For activity, negative = inhibition: % is set by controls: 0 for no effect and ±100 for the full control effect. Note: nearly all actives have a fitted effect of over 65% in size. In short, it runs like this: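 Recombinant GPX1 (10 nM final) was preincubated with compound for 30 min at room temperature, then reacted with 1 mM GSH, 0.5 mM CHP, 0.5 mM NADPH and 100 nM glutathione reductase; NADPH fluorescence (340/450 nm) was read at 0 and 15 min.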

Test [3] deals with Phospholipid hydroperoxide glutathione peroxidase GPX4 (Homo sapiens) (UniProt P36969). Briefly: Primary qHTS Assay for Inhibitors of Recombinant Selenoprotein Glutathione Peroxidase 4 (GPX4) (AID 1845192). For activity change, negative = inhibition: series mostly up to about 50 µM; % is set by controls: 0 for no effect and ±100 for the full control effect. Note: nearly all actives have a fitted effect of over 65% in size. Put shortly:
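GR-coupled readout: 100 nM GR, 1 mM GSH, 0.5 mM NADPH; NADPH fluorescence (ex 340/em 450 nm) read at t=0 and after 15 min RT. GPX4 200 nM, preincubated 30 min with compound; substrate 0.5 mM CHP.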

The target of test [4] is Luciferin 4-monooxygenase (Photinus pyralis) (UniProt P08659). The test is described as follows: Primary firefly luciferase (FLuc) qHTS assay for identification of artifact compounds. (AID 1845220).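 For activity change, negative = inhibition: series mostly up to about 54 µM; plate controls were DMSO vehicle for no effect and no enzyme for full effect.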 Note: nearly all actives have a fitted effect of over 60% in size. In short, it runs like this: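 Reaction readout was CCD-imaged luminescence, taken 5 min after adding 10 nM purified firefly enzyme to compound-treated wells holding 10 uM luciferin and ATP in pH 7.6 buffer.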

Test [5] can be described thus: Primary fluorescence-based thiol-reactive (MSTI) qHTS assay for identification of artifact compounds. (AID 1845221).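 For activity change, negative = thiol reactive: series mostly up to about 54 µM; thiol-reactive compounds lower the probe fluorescence signal.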 Note: nearly all actives have a fitted effect of over 65% in size. Note: potency is the fitted concentration of half-maximal effect. Put shortly: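 First, 4 uM MSTI in 2% DMSO/PBS pH 7.4 was dispensed; next, compounds were added; then plates sat 1 h at room temperature without light. Finally, emission at 598 nm was recorded.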
The test system of test [6] is Nanoluciferase (engineered Oplophorus gracilirostris luciferase). Briefly: Primary Nanoluciferase (NLuc) qHTS assay for identification of artifact compounds. (AID 1845222).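 Note: NLuc secreted into diluted conditioned medium of S16 cells; series mostly up to about 54 µM; 0% = DMSO and -100% = no enzyme.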 In short, it runs like this:
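Concentration-response data were obtained by luminescence after 5 min with Nano-Glo substrate at 1:100. The enzyme was diluted S16 NLuc-expressing cell medium, preincubated with compound for 15 min at RT. Curves were fitted with a 4-parameter Hill model.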

Test [7] is described as follows: Primary redox qHTS assay for identification of artifact compounds. (AID 1845223).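 Note: 0% = DMSO and 100% = reference compound.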 In short, it runs like this:
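Amplex Red (25 uM) and HRP (250 mU/mL) in HBSS, with compounds for 15 min, then 250 uM DTT for 30 min, room temperature, dark. Fluorescence 525/598 nm read; normalized to DMSO and 10 uM DA3003; Hill fit.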

Unmarked numbers belong to inactive results. Inconclusive results are not listed. Active and inactive are the calls of the source. Calls come from the whole dose curve; as a rule, active = well fitted curve in the direction sought with a large enough effect; inconclusive = small, poorly fitted or top-dose-only effect, or another doubt; inactive = no such curve, though single readings can be large; an effect the other way counts as inactive or inconclusive.

Chain of Glutathione peroxidase 1 (Homo sapiens) (P07203 whole entry, looked up): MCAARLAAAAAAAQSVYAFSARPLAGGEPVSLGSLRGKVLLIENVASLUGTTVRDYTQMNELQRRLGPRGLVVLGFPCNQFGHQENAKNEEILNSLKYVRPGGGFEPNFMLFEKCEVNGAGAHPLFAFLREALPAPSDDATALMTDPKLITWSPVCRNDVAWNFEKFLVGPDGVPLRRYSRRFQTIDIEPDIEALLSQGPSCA
Chain of Phospholipid hydroperoxide glutathione peroxidase GPX4 (Homo sapiens) (P36969 whole entry, looked up): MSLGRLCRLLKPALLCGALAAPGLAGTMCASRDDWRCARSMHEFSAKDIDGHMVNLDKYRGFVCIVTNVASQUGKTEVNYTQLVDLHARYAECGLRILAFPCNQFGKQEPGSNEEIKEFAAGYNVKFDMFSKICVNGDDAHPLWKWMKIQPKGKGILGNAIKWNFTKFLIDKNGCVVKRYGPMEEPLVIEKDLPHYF

For the molecule `O=C1CC2(CCCC2)[C@H](O)C(=O)N1CCCCN1CCN(c2ncccn2)CC1`, the Potency result in test [1], in test [2], in test [3], in test [4], in test [5] and in test [6] was “inactive” in each case.
With `Cc1cc2c(F)c(Oc3ncnn4cc(OCC(C)O)c(C)c34)ccc2[nH]1` (stereo not drawn), in test [1], the Potency was 7.28 µM (active). For the same molecule, the Potency entry in test [2], in test [3], in test [4], in test [5] and in test [6] was “inactive” in each case.
Turning to `C=CC(C)(C)c1[nH]c2ccccc2c1C[C@@H]1NC(=O)[C@H](Cc2c[nH]c3ccccc23)NC1=O`, the Potency entry in test [1], in test [2], in test [3], in test [4] and in test [6] was “inactive” in each case. Besides, the Potency in test [5] is 2.32 µM (active).
As to `CC(=O)OC[C@]12[C@H](OC(C)=O)C(=O)[C@@H]3[C@@H](OC(C)=O)[C@@]14O[C@@]3(C)COC(=O)c1cccnc1[C@@H](C)[C@H](C)C(=O)O[C@@H]([C@H](O)[C@@H]2OC(C)=O)[C@]4(C)O`, the Potency entry in test [1], in test [2], in test [3], in test [4], in test [5] and in test [6] was “inactive” throughout.
On to `CC1=CC2C(CC1OC1OC(CO)C(O)C(O)C1O)C(C)CC(=O)C2C(C)C` (stereo not drawn), for which the Potency entry in test [1], in test [2], in test [3], in test [4] and in test [6] was “inactive” each time. Besides, in test [5], the Potency was 3.69 µM (active).
For `COc1cc(C(=O)NC2CCN(C)CC2)c(F)cc1Nc1ncc2c(n1)N(C1CCCC1)CC(F)(F)C(=O)N2C`, the Potency in test [1] was 0.0833 µM (active). The Potency entry in test [2], in test [3], in test [4], in test [5] and in test [6] was “inactive” each time.
Take `CC[C@]12C=CCN3CC[C@@]4(c5cc([C@@]6(C(=O)OC)C[C@H]7C[C@@H](C(C)(F)F)CN(Cc8c6[nH]c6ccccc86)C7)c(OC)cc5N(C)[C@H]4[C@@](O)(C(=O)OC)[C@@H]1OC(C)=O)[C@@H]32`: in test [1], the Potency is 0.0879 µM (active). The Potency result in test [2], in test [3], in test [4], in test [5] and in test [6] was “inactive” throughout.
With `COc1cccc(Nc2ncnn3ccc(CN4CC[C@@H](N)[C@H](O)C4)c23)c1`, the Potency in test [1] is 4.68 µM (active). Besides, the Potency entry in test [2], in test [3], in test [4], in test [5] and in test [6] was “inactive” in each case.
`CC1CCC2(C=O)C(CO)=CCCC2C1(C)CC(=O)O` (stereo not drawn): the Potency result in test [1], in test [2], in test [3], in test [4] and in test [6] was “inactive” throughout. Moreover, the Potency in test [5] is 3.36 µM (active).
For the molecule `C[C@@H]1O[C@@H](O[C@H]2[C@H](O[C@H]3CC[C@@]4(C)C(CC[C@]5(C)C4CC=C4[C@@H]6CC(C)(C)CC[C@]6(C(=O)O[C@@H]6OC[C@H](O)[C@H](O)[C@H]6O[C@@H]6O[C@@H](C)[C@H](O[C@@H]7O[C@H](CO)[C@@H](O)[C@H](O)[C@H]7O)[C@H](O)[C@H]6O)[C@H](O)C[C@]45C)C3(C)C)O[C@H](CO)[C@@H](O[C@@H]3OC[C@@H](O)[C@H](O)[C@H]3O)[C@@H]2O)[C@H](O)[C@H](O)[C@H]1O` (stereo partly drawn), the activity change, negative = cell killing in test [1] is -15.2% [at 9.23 µM]. For the same molecule, the activity, negative = inhibition in test [2] is -13.9% [at 9.52 µM]; in test [6] it was 3.16% [at 11.6 µM]. Further, the outcome in test [3] was “inactive [at 9.73 µM]”. In test [4], the activity change, negative = inhibition was -1.49% [at 11.6 µM]. For the same molecule, the activity change, negative = thiol reactive in test [5] was 113% [at 11.5 µM].
Turning to `C[C@@H]1C(=O)O[C@H]2[C@H](O)C34[C@H]5C[C@@H](C(C)(C)C)C36[C@@H](OC(=O)[C@@H]6O)O[C@@]4(C(=O)O5)[C@@]12O` (stereo partly drawn), the Potency result in test [1], in test [2], in test [3], in test [4], in test [5] and in test [6] was “inactive” each time.
Take `C[C@@H]1O[C@@H](O[C@H]2[C@@H]3C=CO[C@@H](O[C@@H]4O[C@H](CO)[C@@H](O)[C@H](O)[C@H]4O)[C@@H]3[C@@]3(CO)O[C@@H]23)[C@H](OC(=O)/C=C/c2ccccc2)[C@H](O)[C@H]1O`: the Potency entry in test [1], in test [2], in test [3], in test [4] and in test [6] was “inactive” throughout. Also, in test [5], the Potency was 7.93 µM (active).
In the case of `COC(=O)C[C@H]1C(C)(C)[C@H](OC(C)=O)C2CC3=C4CC(=O)O[C@@H](c5ccoc5)[C@]4(C)CCC3[C@@]1(C)C2=O` (stereo partly drawn), the Potency result in test [1], in test [2], in test [3], in test [4], in test [5] and in test [6] was “inactive” in each case. Also, the Potency result in test [7] was “inactive”.
With `CC(C)=C/C=C\[C@H](C)[C@H]1CC[C@]2(C)C[C@@H]3C(C)=CC(=O)C3/C(CO)=C\C[C@@H]12` (stereo partly drawn), the Potency in test [1] is 11.3 µM (active). Also, the Potency result in test [2], in test [3], in test [4], in test [5], in test [6] and in test [7] was “inactive” each time.
As for `CC1(C(=O)O)CCCC2(C)C3CCC4CC3(CCC12)CC4=O` (stereo not drawn), the Potency result in test [1], in test [2], in test [3], in test [4], in test [5] and in test [6] was “inactive” each time. For the same molecule, in test [7], the Potency result was “inactive”.
